Reference: PubChem BioAssay (NCI)
About 79,000 compounds went through this panel and 15% of them were active in at least one assay; those are over-represented in the sample as a whole. Rule as the data show it: active = growth inhibition above about 70%; inactive = the rest.

Experiments:
[1] = NCI Yeast Anticancer Drug Screen. Data for the rad50 strain (AID 155);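 also: 0% = growth of vehicle-only cultures of the same strain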; details: S. cerevisiae rad50 strain growth inhibition; at 50.0 µM; stronger effect = higher value
Outline: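 Readout: growth inhibition relative to vehicle-treated cultures. Compound exposure was carried out in a genetically defined yeast strain deficient in DNA damage repair.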

[2] = NCI Yeast Anticancer Drug Screen. Data for the mec2-1 strain (AID 157); details: S. cerevisiae mec2-1 strain, at 50.0 µM, stronger effect = higher value
Outline: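 Test agents were screened against the mec2-1 yeast strain, with defined DNA repair or cell cycle alteration. Growth was scored as inhibition against vehicle-only controls.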

[3] = NCI Yeast Anticancer Drug Screen. Data for the sgs1 mgt1 strain (AID 161);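 also: 0% = growth of cultures given vehicle only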; details: S. cerevisiae sgs1 mgt1 strain, at 50.0 µM, stronger effect = higher value
Outline: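 Mutant yeast exposed to compound; growth scored against vehicle-only wells.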

[4] = NCI Yeast Anticancer Drug Screen. Data for the cln2 rad14 strain (AID 165);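 also: 0% = growth equal to vehicle treated cultures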; details: S. cerevisiae cln2 rad14 strain, at 50.0 µM, stronger effect = higher value
Outline: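 Growth of compound-exposed yeast (cln2 rad14 genotype) measured and expressed as inhibition relative to vehicle.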

[5] = NCI Yeast Anticancer Drug Screen. Data for the bub3 strain (AID 167); details: S. cerevisiae bub3 mutant strain, at 50.0 µM, stronger effect = higher value
Outline: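 Readout: yeast growth inhibition, expressed relative to vehicle-only wells. The test organism is a mutant strain from a panel with lesions in DNA repair or checkpoint genes.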

[6] = NCI Yeast Anticancer Drug Screen. Data for the mlh1 rad18 strain (AID 175); details: S. cerevisiae mlh1 rad18 strain growth inhibition; at 50.0 µM; stronger effect = higher value
Outline: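 In this whole-cell yeast screen, a strain with altered DNA damage repair is challenged with compound, and its growth is measured against matched vehicle-treated controls.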

Measured: growth inhibition

CCCCn1cc(C(=O)O)c(=O)c2c3sccc3ccc21
inactive: [1] -24.1% | [2] -35.8% | [3] -8.95% | [4] -5.15% | [5] -9.5% | [6] -26.1%

O=C1NOCC1NCc1c(O)ccc2ccccc12 (centres undefined)
inactive: [1] 19.9% | [2] 13.2% | [3] 33.7% | [4] 26.6% | [5] 17.9% | [6] 23.2%

N#Cc1c2nc3ccccc3nc2n2ccc3ccccc3c12
inactive: [1] -50% | [2] -61% | [3] -83.3% | [4] -13.1% | [5] -42.5% | [6] -71.7%

CC(=O)OC(C(=O)N(c1ccccc1)c1ccccc1)c1ccccc1 (centres undefined)
inactive: [1] 3.5% | [2] 27.4% | [3] 10.9% | [4] 18.2% | [5] 7.35% | [6] 16.1%

O=C(O)C1C(c2ccccc2)CC(=O)N1c1ccc(Cl)cc1 (centres undefined)
inactive: [1] 1.55% | [2] 8.25% | [3] 5.75% | [4] 1.1% | [5] 19.6% | [6] -7.6%

[Cl][Pt+2][Cl].[NH-]CC1(C[NH-])CCC1
inactive: [1] 1.1% | [2] 1.5% | [3] 9.2% | [4] 9% | [5] -18.9% | [6] -40%

O=C1NN(c2ccccc2)C(=O)C2C3c4ccccc4C(c4ccccc43)C12 (centres undefined)
inactive: [1] 2.45% | [2] -6.8% | [3] 0.7% | [4] -3.3% | [5] -2.4% | [6] 2.85%

C[N+](C)([O-])Cc1ccccc1
inactive: [1] -12.9% | [2] -27.4% | [3] -19.4% | [4] -0.8% | [5] -5.2% | [6] -16.9%

CCCCCCCCCCCCCCCCOc1ccc2ccccc2c1
inactive: [1] 4.15% | [2] -6.25% | [3] 14.9% | [4] -56.4% | [5] 10.2% | [6] 29.2%

NC1=NC(=O)C(CC(=O)Nc2ccc(Cl)cc2Cl)S1 (centres undefined)
inactive: [1] -12.4% | [2] -17.6% | [3] -15.2% | [4] 3.3% | [5] -5.6% | [6] -5.6%

c1cc[n+](Cc2ccc3ccccc3n2)cc1
inactive: [1] -0.95% | [2] -5.5% | [3] -5.85% | [4] -27.4% | [5] -2.2% | [6] 28.9%

CCOC(=O)c1c(C)c(C)cc(C)c1C
inactive: [1] -4.75% | [2] -7.6% | [3] -5.45% | [4] 6.15% | [5] 2.3% | [6] -10.8%

CCCC1OC1(CC)C(=O)OCC(CC)(COC(=O)C1(CC)OC1CCC)COC(=O)C1(CC)OC1CCC (centres undefined)
inactive: [1] -7.4% | [2] -19.5% | [3] 1.25% | [4] -2.05% | [5] 4.35% | [6] 4%

CC1=CC(C)(C)Nc2ccccc2N1
inactive: [1] -7.1% | [2] -4.85% | [3] -8.8% | [4] 14.2% | [5] -3% | [6] 1.45%

O=C(NNC(=O)c1ccc([N+](=O)[O-])cc1)c1ccccc1
inactive: [1] -5.85% | [2] 13.1% | [3] 15.9% | [4] -30.1% | [5] -13.4% | [6] -16.1%

CCCCNC(=O)C1C(=O)N(CCCC)C(=O)/C1=N\N (centres undefined)
inactive: [1] -1.45% | [2] 26.4% | [3] 8.5% | [4] 56.3% | [5] 0.35% | [6] 12.8%

CCOC(=O)C(Cc1ccccc1)Nc1c(Cl)c(=O)oc2ccc(C)cc12 (centres undefined)
inactive: [1] 18.6% | [2] -3.2% | [3] 32.7% | [4] 26.9% | [5] -16.4% | [6] 19.6%

Cc1cc(=O)[nH]c(NNC(=S)NC2CCCCC2)n1
inactive: [1] -17.4% | [2] -41.8% | [3] 10.9% | [4] 2.85% | [5] -28.4% | [6] -18.6%

CCCCOC(=O)/C(=C\c1ccc(OC(C)=O)c(OC)c1)NC(=O)c1ccccc1
inactive: [1] 4.7% | [2] 7.6% | [3] -1.5% | [4] -10.3% | [5] 14.9% | [6] -6.35%
